In PubChem BioAssay AID1852 (Sanford-Burnham Center for Chemical Genomics, 2009):
The whole screen tested about 2,500 compounds, of which about 1,100 (44%) were called active. The set was probably picked from earlier hits. This is one part of the list. Values without a mark were called inactive.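 How the source made its calls: active means inhibition above 50% at 4 µM in the single-point screen; inactive means inhibition of 50% or less.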

Assay: TNF-a-driven NF-kB reporter inhibitors, primary screen, selectivity assay for NOD1/NOD2 signaling inhibitor project, cell-based, HEK293T NF-kB-Luc, luminescence (AID 1852)
Details: TNF-a induced, 14 h, at 4 µM, hits give high values
For `C=C(C=O)CC1CC(O)[C@]2(C)OC3CC4OC5C[C@]6(C)O[C@]7(C)CCC8OC9C[C@]%10(C)OC%11C(C)=CC(=O)OC%11CC%10OC9C[C@@H](C)C8OC7CC6O[C@]5(C)CC5OC5C4OC3CC2O1` (stereo not given in full), the inhibition was 80.4% (active).
In the case of `CC[C@@]1(O)C(=O)OCc2c1cc1n(c2=O)Cc2cc3ccccc3nc2-1`, the inhibition is reported as 98.4% (active).
For `CN(C)c1ccc(-[n+]2c(-c3ccccc3)cc(-c3ccccc3)cc2-c2ccccc2)cc1`, the inhibition was 94.6% (active).
In the case of `O=c1c2ccccc2nc(/C=C/c2ccccc2O)n1-c1ccccc1O`, the inhibition is reported as 64.8% (active).
`COc1ccc(-c2cc(-c3ccccc3)[n+](C)c(-c3ccccc3)c2)cc1` gave an inhibition of 46.4%.
With `Cc1cccc(-n2c(O)c(/C=C3/C(c4ccccc4)=Nc4ccccc43)c(=O)[nH]c2=O)c1` the inhibition was 32.8%.
With `CCC(C)NC(=O)CCC(=O)OC1O[C@H]2OC3(C)CC[C@H]4[C@H](C)CCC(C1C)C24OO3` (stereo not given in full) the inhibition was 52.3% (active).
Compound `CC1=CC(=Cc2sc3ccccc3[n+]2C)C=C(C)O1` has an inhibition of 43.4%.
With `Cc1ccc(N2C(=O)NC(=O)/C(=C\C=C\c3ccco3)C2=O)cc1` the inhibition was 9.7%.
`O=C(c1cc(-c2ccc(Cl)cc2)n(-c2ccc(Cl)cc2Cl)n1)N1CCOCC1` gave an inhibition of -36%.
With `CC(C)CCn1c(=O)c(C(=O)Nc2ccccc2S(N)(=O)=O)c(O)c2ccccc21` the inhibition was -7.2%.
Compound `O=C1NC(=O)N(Cc2ccccc2)C(=O)/C1=C/C=C/c1ccco1` has an inhibition of 36.6%.
For `Cc1nc2c(=O)n(C)c(=O)nc-2n(C)n1`, the inhibition was 99.4% (active).
`O=C1NC(=O)N(Cc2ccco2)C(=O)/C1=C/C=C/c1ccco1` gave an inhibition of -10.1%.
In the case of `O=Cc1cn(Cc2cccc([N+](=O)[O-])c2)c2ccccc12`, the inhibition is reported as 86.7% (active).
With `CCOc1ccc(-c2cc(C)[n+](CCN(CC)CC)c(-c3ccc(OCC)cc3)c2)cc1` the inhibition was 51.9% (active).
For `CCn1ccnc1CN1CCCC(C(=O)c2cc(Cl)ccc2OC)C1` (stereo not given), the inhibition was 0.8%.
In the case of `CCN1/C(=C\C=C\C2=[N+](CC)c3ccccc3C2(C)C)C(C)(C)c2ccccc21`, the inhibition is reported as 101% (active).
`O=C1NC(=S)N(c2ccccc2F)C(=O)/C1=C\c1cccs1` gave an inhibition of -11.1%.
`COc1ccc(-n2c(/C=C/c3ccc(O)cc3)nc3ccccc3c2=O)cc1` gave an inhibition of 3.4%.
`C=CCN1C(=O)NC(=O)/C(=C/C=C/c2ccccc2)C1=O` showed an inhibition of 49.4%.
With `CCCCCn1c(=O)c(C(=O)Nc2ccccc2S(N)(=O)=O)c(O)c2ccccc21` the inhibition was -7%.
`COc1ccc(-n2c(O)c(/C=C3\C=Nc4ccc(Br)cc43)c(=O)[nH]c2=O)cc1` showed an inhibition of 23.8%.
With `O=C1NC(=O)N(CCc2ccc(F)cc2)C(=O)/C1=C\C=C\c1ccccc1` the inhibition was 56% (active).
For `CN1C2CCC1/C(=C/c1ccccn1)C(=O)/C2=C\c1ccccn1`, the inhibition was 102% (active).
With `CCCCCn1c(=O)c(C(=O)Nc2cnccn2)c(O)c2ccccc21` the inhibition was 53.4% (active).
Work on `Cc1cccc(OCCn2cccc2/C=C2/C(=O)NC(=O)N(Cc3ccco3)C2=O)c1` yielded an inhibition of 9.6%.
With `CC(=O)c1c(C)n(C2CCCCC2)c2ccc(O)cc12` the inhibition was 90% (active).
For `CC(C)[C@H]1C(=O)O[C@H](C(C)C)C(=O)N(C)[C@@H](C(C)C)C(=O)O[C@H](C(C)C)C(=O)N(C)[C@@H](C(C)C)C(=O)O[C@H](C(C)C)C(=O)N1C`, the inhibition was 90.7% (active).
With `O=c1c2ccccc2nc(/C=C/c2ccc([N+](=O)[O-])o2)n1-c1ccc(O)cc1` the inhibition was 89.7% (active).
With `COc1cc(OC)c(OC)cc1/C=C1/C(=O)NC(=O)N(Cc2ccccc2)C1=O` the inhibition was 29.5%.
Work on `CN1CCN(c2ncnc3ccc(Br)cc23)CC1` yielded an inhibition of 33%.
For `CCn1nc(-c2ccccc2)nc2c(=O)n(C)c(=O)nc1-2`, the inhibition was 99.1% (active).
`Cc1ccc(Sc2ccc(C=C3C(=O)N(C)C(=O)N(C)C3=O)o2)cc1` gave an inhibition of -5.5%.
For `O=C1NC(=O)N(Cc2ccc(F)cc2)C(=O)/C1=C\C=C\c1ccco1`, the inhibition was 89.3% (active).
With `CC(C)(C)c1ccc(CSc2cnn(C(C)(C)C)c(=O)c2Cl)cc1` the inhibition was 48.3%.
For `CCCCCCn1c(=O)c(C(=O)Nc2cnccn2)c(O)c2ccccc21`, the inhibition was 52.2% (active).
Compound `O=c1nc(/C=C/c2ccc(Cl)cc2Cl)cc(C(F)(F)F)[nH]1` has an inhibition of -105%.
For `CC(C)CC(NC(=O)CCCNC(=O)CCC(=O)OC1O[C@H]2OC3(C)CC[C@H]4[C@H](C)CCC(C1C)C24OO3)C(=O)O` (stereo not given in full), the inhibition was 55.3% (active).
`O=C(c1ccc(C(F)(F)F)cc1)C1CCCN(Cc2ccncc2)C1` (stereo not given) gave an inhibition of 30.7%.
For `NC(=O)c1cn(C2OC(CO)C(O)C2O)c2ncnc(N)c12` (stereo not given), the inhibition was 99.9% (active).
In the case of `CCCCn1c(=O)c(C(=O)Nc2cnccn2)c(O)c2ccccc21`, the inhibition is reported as 3.4%.
For `Nc1nonc1C(=O)N/N=C/c1ccc([N+](=O)[O-])o1`, the inhibition was 31.1%.
Compound `Cc1ccccc1-n1c(O)c(/C=C2/C(c3ccccc3)=Nc3ccccc32)c(=O)[nH]c1=O` has an inhibition of 16.1%.
With `CN1/C(=C\C=C\C2=[N+](C)c3ccc4ccccc4c3C2(C)C)C(C)(C)c2ccccc21` the inhibition was 87.9% (active).
`CCCCCCCn1c(=O)c(C(=O)Nc2cnccn2)c(O)c2ccccc21` gave an inhibition of 34.9%.
In the case of `COc1ccc(Oc2cc(NC(=O)c3nn(C)cc3[N+](=O)[O-])cc([N+](=O)[O-])c2)cc1`, the inhibition is reported as 61.5% (active).
With `Cc1ccc(/C=C2\C(=O)NC(=S)N(c3ccccc3F)C2=O)s1` the inhibition was 106% (active).
In the case of `CC(C)N1C(=O)/C(=C/C=C/c2ccco2)C(=O)N(Cc2ccco2)C1=O`, the inhibition is reported as 22.9%.
Work on `CC(=O)c1cn(Cc2ccccc2F)c2ccccc12` yielded an inhibition of 31.5%.
Compound `O=C1NC(=O)N(c2ccccc2)C(=O)/C1=C/C=C/c1ccco1` has an inhibition of 32%.
In the case of `COc1ccc(-[n+]2c(-c3ccccc3)cc(-c3ccc(C)cc3)cc2-c2ccccc2)cc1`, the inhibition is reported as 75.4% (active).
For `O=C1C(=O)c2ccccc2-c2ccccc21`, the inhibition was 104% (active).
With `Cc1cccc(-n2c(/C=C/c3ccc([N+](=O)[O-])o3)nc3ccccc3c2=O)c1` the inhibition was 91.9% (active).
Work on `C=CCn1c(O)c(C(C)=NCc2cc(OC)cc(OC)c2)c(=O)[nH]c1=O` yielded an inhibition of 16%.
